In PubChem BioAssay AID1259422 (The Scripps Research Institute Molecular Screening Center, 2018):
Values joined by “and” are separate entries in the source; they are usually repeats but may differ in a detail not shown here. Equal values may be shown once. Out of some 640,000 compounds screened, about 9,300 (1.5%) were called active. No stated cut-off is given here; in the data, active means inhibition above about 32%; inactive means the rest. Many of the other results were omitted from the sample, so actives are more common in it than they were.

Experiment: TEAD-YAP interaction inhibition, primary screen, TEAD-YAP interaction inhibitor project, luminescence, HEK-TIYL cells (AID 1259422);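 further: 0% = median of test compound wells and 100% = reference inhibitor wells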
Details: TEAD-Gal4/YAP UAS-luciferase luminescence, at 9.12 µM, active compounds read high

SMILES | inhibition
COc1ccc2cc(Br)ccc2c1CC(=O)N(C)C1CCN(C)CC1 | -3.7% (inactive)
C[C@H]1O[C@@H](O[C@H]2[C@@H](O)C[C@H](O[C@H]3[C@@H](O)C[C@H](O[C@H]4CC[C@]5(C)C6C[C@@H](O)[C@]7(C)[C@@H](C8=CC(=O)OC8)CC[C@]7(O)C6CC[C@@H]5C4)O[C@@H]3C)O[C@@H]2C)C[C@H](O)[C@@H]1O (stereo partly specified) | 99.7% (active) and 101% (active)
CCS(=O)(=O)c1ncc(Cl)c(C(=O)Nc2ccc(OC(F)F)cc2)n1 | -5.89% (inactive)
CC(=O)N(Cc1cccnc1)Cc1cc2cc(C)c(C)cc2nc1Cl | 6.62% (inactive)
CC(=O)Nc1cccc(C(=O)N/N=C/c2c(O)ccc3ccccc23)c1 | 14.8% (inactive)
C(/C=C/c1ccccc1)=Nc1ccc(N2CCOCC2)cc1 | 18.8% (inactive)
C=CCOC(=O)c1[nH]c2c(c1C)C(=O)CC(c1ccccc1)C2 (stereo unspecified) | 42.7% (active)
O=C(N/N=C/c1ccc(O)cc1)c1ccc(N2Cc3ccccc3C2)cc1 | -17% (inactive)
COc1ccc(CCn2c(SCC(=O)Nc3ccc(C)c(C)c3)nc3ccccc3c2=O)cc1OC | 8.03% (inactive)
CN(C)c1ccc(/C=N/Nc2nc(-c3ccccc3)cs2)cc1 | -3.84% (inactive)
CCOC(=O)c1cc(-c2nnc(-c3ccccc3)o2)c(C)nc1C | -1.76% (inactive)
CN1CCN(C(=O)c2ccc(-c3ccc(C(=O)NCCOc4ccccc4)s3)cc2)CC1 | -10.2% (inactive)
CN1CCN(c2ncn(-c3ccc(Nc4nccc(-c5ccc(NS(C)(=O)=O)cc5)n4)cc3)n2)CC1 | -0.18% (inactive)
Cc1cnc(Nc2ccncc2)nc1Nc1ccc(Oc2ccccc2)cc1 | 45.7% (active)
CCCCC(=O)NC(c1ccc(OC)cc1)c1cc([N+](=O)[O-])c2cccnc2c1O (stereo unspecified) | 7.56% (inactive)
O=C(Nc1ccc(S(=O)(=O)Nc2nccs2)cc1)c1cc(Cl)cc(Cl)c1 | 1.26% (inactive)
CCSCCOC(=O)C1=C(C)NC2=C(C(=O)CC(c3cccs3)C2)C1c1ccsc1 (stereo unspecified) | 1.93% (inactive)
COc1cccc(/C=C/C(=O)NCC(=O)O)c1OC | -11.1% (inactive)
COc1ccc(OC)c(C2C=C(c3ccc(Br)cc3)Nc3ncnn32)c1 (stereo unspecified) | 3.26% (inactive)

SMILES | inhibition
Brc1ccc2nc(-c3cccs3)cn2c1 | 37.5% (active)
COc1cc(OC)c(OC)cc1/C=N/NC(=O)c1ccccn1 | -43.7% (inactive)
CC(=O)Nc1ccc(NC(=O)c2sc3nc4c(cc3c2N)CCCCCC4)cc1 | -8.57% (inactive)
O=C(CCl)Nc1c(C(=O)C2CC2)oc2ccccc12 | -1.47% (inactive)
c1ccc(-c2nc3nc(-c4cccs4)cn3nc2-c2ccccc2)cc1 | -28.9% (inactive)
O=C(Nc1ccc2ccccc2c1)c1ccc2c(c1)C(=O)N(N1C(=O)c3ccccc3C1=O)C2=O | 2.19% (inactive)
O=C(Cc1cccc2ccccc12)N/N=C/c1cccnc1 | 3.15% (inactive)
O=C(NCCc1ccsc1)Nc1ccccc1F | -29.3% (inactive)
O=C(Nc1ccc2c(c1)OCCO2)C(=O)Nc1ccc2nc3n(c(=O)c2c1)CCCCC3 | -4.8% (inactive)
CC(=O)Nc1ccc(NC(=O)C(=O)NCc2ccc(F)cc2)cc1 | 0.35% (inactive)
CCOc1ccc(N(C)S(=O)(=O)c2ccc3[nH]cc(C(=O)NCc4cccnc4)c(=O)c3c2)cc1 | 3.1% (inactive)
COc1ccc(/C=C2/C(=O)NN(c3cccc(Cl)c3)C2=O)cc1 | 5.26% (inactive)
COc1ccc(CCn2c(SCC(=O)N3CCN(c4ccccc4OC)CC3)nc3ccccc3c2=O)cc1OC | 36.9% (active)
COc1ccc(/C=C2\SC(=O)N(Cc3ccc(C(=O)O)cc3)C2=O)cc1 | 1.76% (inactive)
O=C(N/N=C/c1ccc(O)c([N+](=O)[O-])c1)c1ccc2c(c1)OCO2 | -20.5% (inactive)
CCOC(=O)C1=C(C)N=c2s/c(=C\c3ccc(N(C)C)c(Br)c3)c(=O)n2C1c1ccc(OC)c(OC)c1 (stereo unspecified) | -28.6% (inactive)
Cn1c(/C(C#N)=C/c2ccccc2)nc2ccccc21 | 2.92% (inactive)
CC1=NN(c2ccccc2)C(=O)C1Cl (stereo unspecified) | 17% (inactive)
COc1ccc(-c2cc(NC3CC3)nc(N)n2)cn1 | -43.5% (inactive)

SMILES | inhibition
CC1=C(C(=O)OCc2ccccc2)C(c2cccc(I)c2)C2=C(CC(C)(C)CC2=O)N1 (stereo unspecified) | 6.12% (inactive)
N=C1C(c2nc3ccccc3s2)=C(O)CN1c1cccc(F)c1 | 31.9% (active)
CCN(CC)CCOc1ccc(Nc2cc(Nc3ccccc3C(=O)NC)c(C(F)(F)F)cn2)c(OC)c1 | 83.4% (active)
C=CC(=O)Nc1ccc(OC)cc1OC | 43.2% (active)
c1ccc(CN2CCC(Nc3nc(Nc4ccc(N5CCOCC5)cc4)c4ncn(C5CCCCC5)c4n3)CC2)cc1 | 7.35% (inactive)
Cc1ccc2c(c1)C(=O)c1cc3ccccc3nc1-2 | -59.4% (inactive)
OC(COc1ccccc1CNCCN1CCCCC1)CN1CCc2ccccc2C1 (stereo unspecified) | 2.84% (inactive)
CCC(=O)Oc1ccc(OC)cc1C1Oc2nc(SC)nnc2-c2ccccc2N1C(=O)CC (stereo unspecified) | -5.21% (inactive)
COc1ccc(Cl)cc1S(=O)(=O)N1CCN(CC(=O)Nc2ccc(C(N)=O)cc2)CC1 | 3.37% (inactive)
CCn1cc(C(=O)Nc2ccc(N3CCOCC3)cc2)c(=O)c2ccc(C)nc21 | -7.7% (inactive)
O=C(CN1C(=O)c2ccccc2S1(=O)=O)N1CCc2ccccc21 | 73.9% (active)
c1ccc(N2CCN(c3nc(NCc4nc5ccccc5[nH]4)c4ncn(-c5ccsc5)c4n3)CC2)nc1 | 68% (active)
O=C(N/N=C/c1ccco1)c1cccc(F)c1 | -63.8% (inactive)
O=C(Cc1ccccc1)NC(c1ccc(Cl)cc1)c1ccc2cccnc2c1O (stereo unspecified) | 82.5% (active)
CCC(CC)NS(=O)(=O)c1ccccc1[N+](=O)[O-] | 12.2% (inactive)
Cc1ccc(C(=O)C[n+]2cc(-c3ccccc3)n3c2CCCCC3)cc1 | 38.8% (active)
Cc1ccc(-c2nc3ccccc3s2)cc1NC(=O)c1sc2ccccc2c1Cl | -13.1% (inactive)
CC(=O)NC1C(Oc2ccc(C)cc2C)OC(COC(C)=O)C(OC(C)=O)C1OC(C)=O (stereo unspecified) | 0.55% (inactive)
